Key:
Assay in all cases: log2 ratio of Biotin-Ahx-Ub-VS probe labelling (fragment/DMSO); higher = less target engagement (more negative = stronger competition), active = hit call of the paper (q ≤ 0.05, log2 ratio ≤ -1)
Conditions in all cases: compound concentration: 200 uM; treatment time: 3 h
USP16 = USP16 (UniProt Q9Y5T5)
Outline: (§1)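 Global-median-normalised Spectronaut label-free quantities were compared by unpaired t-test, and values are average log2 ratios of fragment over vehicle. Only proteins with ≥2 unique peptides were used. HEK293T lysate (495 µg per sample) was treated in triplicate with fragment at 200 µM or vehicle for 3 h and then with Biotin-Ahx-Ub-VS at 0.5 µM final for 1 h. Labelled DUBs were then NeutrAvidin-enriched, digested with LysC and trypsin, and run by diaPASEF LC-MS/MS.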

USP19 = biological target: T1, USP19 (UniProt O94966)
T1 sequence (whole entry): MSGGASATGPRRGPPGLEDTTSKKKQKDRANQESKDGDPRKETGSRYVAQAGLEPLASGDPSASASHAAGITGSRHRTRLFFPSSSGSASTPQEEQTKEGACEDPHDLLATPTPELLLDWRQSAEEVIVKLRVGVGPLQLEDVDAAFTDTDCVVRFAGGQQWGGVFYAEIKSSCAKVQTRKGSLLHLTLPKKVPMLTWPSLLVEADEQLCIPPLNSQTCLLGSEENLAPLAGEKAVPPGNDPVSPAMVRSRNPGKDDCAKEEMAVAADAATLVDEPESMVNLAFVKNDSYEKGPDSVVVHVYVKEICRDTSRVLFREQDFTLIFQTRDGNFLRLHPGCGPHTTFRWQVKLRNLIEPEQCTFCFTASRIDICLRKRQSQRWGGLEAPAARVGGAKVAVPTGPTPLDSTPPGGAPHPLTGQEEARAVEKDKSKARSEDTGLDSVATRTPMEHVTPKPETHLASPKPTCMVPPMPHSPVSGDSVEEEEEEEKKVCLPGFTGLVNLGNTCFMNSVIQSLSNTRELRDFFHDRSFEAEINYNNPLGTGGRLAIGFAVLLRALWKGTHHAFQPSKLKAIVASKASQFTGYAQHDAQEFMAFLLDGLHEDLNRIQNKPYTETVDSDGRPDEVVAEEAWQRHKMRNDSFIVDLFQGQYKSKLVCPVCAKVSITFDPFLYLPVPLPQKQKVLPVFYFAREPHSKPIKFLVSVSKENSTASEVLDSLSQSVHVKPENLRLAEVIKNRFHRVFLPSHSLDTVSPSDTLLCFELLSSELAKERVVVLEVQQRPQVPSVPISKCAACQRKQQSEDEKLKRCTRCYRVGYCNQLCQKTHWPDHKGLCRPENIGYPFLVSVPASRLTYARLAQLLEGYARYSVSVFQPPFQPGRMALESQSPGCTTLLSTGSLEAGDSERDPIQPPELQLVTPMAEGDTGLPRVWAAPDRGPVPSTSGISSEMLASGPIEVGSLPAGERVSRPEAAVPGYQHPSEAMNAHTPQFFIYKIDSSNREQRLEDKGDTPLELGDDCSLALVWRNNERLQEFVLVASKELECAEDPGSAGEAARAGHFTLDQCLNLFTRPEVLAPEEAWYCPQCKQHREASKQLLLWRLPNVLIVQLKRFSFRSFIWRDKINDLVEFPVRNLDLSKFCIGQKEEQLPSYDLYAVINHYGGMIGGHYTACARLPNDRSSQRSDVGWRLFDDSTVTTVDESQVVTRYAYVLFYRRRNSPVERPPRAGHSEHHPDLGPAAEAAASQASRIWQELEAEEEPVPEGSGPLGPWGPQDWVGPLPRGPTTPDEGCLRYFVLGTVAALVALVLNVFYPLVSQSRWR
Outline: as §1

USP24 = USP24 (UniProt Q9UPU5)
Outline: as §1

USP25 = biological target: T2, USP25 (UniProt Q9UHP3)
T2 sequence (whole entry): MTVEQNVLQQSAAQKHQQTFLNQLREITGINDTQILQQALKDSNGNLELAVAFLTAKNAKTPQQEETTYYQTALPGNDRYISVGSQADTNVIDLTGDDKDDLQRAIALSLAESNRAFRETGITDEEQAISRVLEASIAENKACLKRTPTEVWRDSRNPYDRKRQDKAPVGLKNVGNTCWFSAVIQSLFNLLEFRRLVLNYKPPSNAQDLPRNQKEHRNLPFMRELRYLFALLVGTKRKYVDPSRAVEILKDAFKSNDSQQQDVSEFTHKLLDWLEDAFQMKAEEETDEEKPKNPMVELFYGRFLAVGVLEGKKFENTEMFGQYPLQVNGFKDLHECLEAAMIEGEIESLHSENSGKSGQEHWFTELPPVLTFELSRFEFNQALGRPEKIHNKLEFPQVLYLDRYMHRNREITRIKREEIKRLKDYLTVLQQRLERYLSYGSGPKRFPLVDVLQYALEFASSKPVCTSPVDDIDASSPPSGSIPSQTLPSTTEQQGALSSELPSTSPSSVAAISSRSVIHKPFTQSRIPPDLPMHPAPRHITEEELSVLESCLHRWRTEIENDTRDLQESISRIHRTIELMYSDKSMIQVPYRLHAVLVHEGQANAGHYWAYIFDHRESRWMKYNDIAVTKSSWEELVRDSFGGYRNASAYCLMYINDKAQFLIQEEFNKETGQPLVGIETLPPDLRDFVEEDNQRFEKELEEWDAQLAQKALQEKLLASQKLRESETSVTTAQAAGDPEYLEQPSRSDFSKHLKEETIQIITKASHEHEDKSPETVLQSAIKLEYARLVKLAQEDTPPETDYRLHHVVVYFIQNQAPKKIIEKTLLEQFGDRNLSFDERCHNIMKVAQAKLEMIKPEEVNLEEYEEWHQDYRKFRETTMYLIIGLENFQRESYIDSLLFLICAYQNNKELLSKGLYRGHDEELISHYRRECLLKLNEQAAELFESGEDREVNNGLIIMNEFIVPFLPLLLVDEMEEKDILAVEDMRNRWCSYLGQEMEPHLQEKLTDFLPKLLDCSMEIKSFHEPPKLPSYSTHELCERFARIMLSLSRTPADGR
Outline: as §1

USP28 = biological target: T3, USP28 (UniProt Q96RU2)
T3 sequence (whole entry): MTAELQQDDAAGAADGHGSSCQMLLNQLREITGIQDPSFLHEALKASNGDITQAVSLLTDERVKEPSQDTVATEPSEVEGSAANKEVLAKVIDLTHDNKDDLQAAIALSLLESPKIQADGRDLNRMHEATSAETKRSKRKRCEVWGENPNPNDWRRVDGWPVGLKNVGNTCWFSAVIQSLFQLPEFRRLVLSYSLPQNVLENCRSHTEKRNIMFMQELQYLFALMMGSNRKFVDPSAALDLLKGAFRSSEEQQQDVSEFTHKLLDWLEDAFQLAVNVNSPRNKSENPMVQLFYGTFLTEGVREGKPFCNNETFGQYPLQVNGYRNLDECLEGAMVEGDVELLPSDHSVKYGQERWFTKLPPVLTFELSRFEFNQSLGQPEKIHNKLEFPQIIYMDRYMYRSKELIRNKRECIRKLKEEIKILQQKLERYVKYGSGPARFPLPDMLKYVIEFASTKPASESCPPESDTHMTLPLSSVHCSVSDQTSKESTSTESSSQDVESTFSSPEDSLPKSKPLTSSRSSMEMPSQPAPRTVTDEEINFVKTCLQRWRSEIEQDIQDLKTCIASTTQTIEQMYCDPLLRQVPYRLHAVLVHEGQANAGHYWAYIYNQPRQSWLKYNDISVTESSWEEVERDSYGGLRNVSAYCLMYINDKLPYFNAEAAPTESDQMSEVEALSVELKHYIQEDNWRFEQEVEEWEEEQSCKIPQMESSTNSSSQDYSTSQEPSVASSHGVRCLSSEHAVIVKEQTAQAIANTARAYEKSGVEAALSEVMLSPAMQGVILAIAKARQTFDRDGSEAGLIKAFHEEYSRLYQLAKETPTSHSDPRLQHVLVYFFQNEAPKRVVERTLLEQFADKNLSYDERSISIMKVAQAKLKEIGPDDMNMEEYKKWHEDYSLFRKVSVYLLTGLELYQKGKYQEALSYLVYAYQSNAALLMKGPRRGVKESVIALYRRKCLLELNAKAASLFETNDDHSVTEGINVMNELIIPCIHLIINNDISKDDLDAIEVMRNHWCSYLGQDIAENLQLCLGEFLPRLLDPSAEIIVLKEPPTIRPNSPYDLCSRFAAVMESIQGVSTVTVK
Outline: as §1

Measured: log2 ratio of Biotin-Ahx-Ub-VS probe labelling

Chain of USP24 (Q9UPU5 whole entry): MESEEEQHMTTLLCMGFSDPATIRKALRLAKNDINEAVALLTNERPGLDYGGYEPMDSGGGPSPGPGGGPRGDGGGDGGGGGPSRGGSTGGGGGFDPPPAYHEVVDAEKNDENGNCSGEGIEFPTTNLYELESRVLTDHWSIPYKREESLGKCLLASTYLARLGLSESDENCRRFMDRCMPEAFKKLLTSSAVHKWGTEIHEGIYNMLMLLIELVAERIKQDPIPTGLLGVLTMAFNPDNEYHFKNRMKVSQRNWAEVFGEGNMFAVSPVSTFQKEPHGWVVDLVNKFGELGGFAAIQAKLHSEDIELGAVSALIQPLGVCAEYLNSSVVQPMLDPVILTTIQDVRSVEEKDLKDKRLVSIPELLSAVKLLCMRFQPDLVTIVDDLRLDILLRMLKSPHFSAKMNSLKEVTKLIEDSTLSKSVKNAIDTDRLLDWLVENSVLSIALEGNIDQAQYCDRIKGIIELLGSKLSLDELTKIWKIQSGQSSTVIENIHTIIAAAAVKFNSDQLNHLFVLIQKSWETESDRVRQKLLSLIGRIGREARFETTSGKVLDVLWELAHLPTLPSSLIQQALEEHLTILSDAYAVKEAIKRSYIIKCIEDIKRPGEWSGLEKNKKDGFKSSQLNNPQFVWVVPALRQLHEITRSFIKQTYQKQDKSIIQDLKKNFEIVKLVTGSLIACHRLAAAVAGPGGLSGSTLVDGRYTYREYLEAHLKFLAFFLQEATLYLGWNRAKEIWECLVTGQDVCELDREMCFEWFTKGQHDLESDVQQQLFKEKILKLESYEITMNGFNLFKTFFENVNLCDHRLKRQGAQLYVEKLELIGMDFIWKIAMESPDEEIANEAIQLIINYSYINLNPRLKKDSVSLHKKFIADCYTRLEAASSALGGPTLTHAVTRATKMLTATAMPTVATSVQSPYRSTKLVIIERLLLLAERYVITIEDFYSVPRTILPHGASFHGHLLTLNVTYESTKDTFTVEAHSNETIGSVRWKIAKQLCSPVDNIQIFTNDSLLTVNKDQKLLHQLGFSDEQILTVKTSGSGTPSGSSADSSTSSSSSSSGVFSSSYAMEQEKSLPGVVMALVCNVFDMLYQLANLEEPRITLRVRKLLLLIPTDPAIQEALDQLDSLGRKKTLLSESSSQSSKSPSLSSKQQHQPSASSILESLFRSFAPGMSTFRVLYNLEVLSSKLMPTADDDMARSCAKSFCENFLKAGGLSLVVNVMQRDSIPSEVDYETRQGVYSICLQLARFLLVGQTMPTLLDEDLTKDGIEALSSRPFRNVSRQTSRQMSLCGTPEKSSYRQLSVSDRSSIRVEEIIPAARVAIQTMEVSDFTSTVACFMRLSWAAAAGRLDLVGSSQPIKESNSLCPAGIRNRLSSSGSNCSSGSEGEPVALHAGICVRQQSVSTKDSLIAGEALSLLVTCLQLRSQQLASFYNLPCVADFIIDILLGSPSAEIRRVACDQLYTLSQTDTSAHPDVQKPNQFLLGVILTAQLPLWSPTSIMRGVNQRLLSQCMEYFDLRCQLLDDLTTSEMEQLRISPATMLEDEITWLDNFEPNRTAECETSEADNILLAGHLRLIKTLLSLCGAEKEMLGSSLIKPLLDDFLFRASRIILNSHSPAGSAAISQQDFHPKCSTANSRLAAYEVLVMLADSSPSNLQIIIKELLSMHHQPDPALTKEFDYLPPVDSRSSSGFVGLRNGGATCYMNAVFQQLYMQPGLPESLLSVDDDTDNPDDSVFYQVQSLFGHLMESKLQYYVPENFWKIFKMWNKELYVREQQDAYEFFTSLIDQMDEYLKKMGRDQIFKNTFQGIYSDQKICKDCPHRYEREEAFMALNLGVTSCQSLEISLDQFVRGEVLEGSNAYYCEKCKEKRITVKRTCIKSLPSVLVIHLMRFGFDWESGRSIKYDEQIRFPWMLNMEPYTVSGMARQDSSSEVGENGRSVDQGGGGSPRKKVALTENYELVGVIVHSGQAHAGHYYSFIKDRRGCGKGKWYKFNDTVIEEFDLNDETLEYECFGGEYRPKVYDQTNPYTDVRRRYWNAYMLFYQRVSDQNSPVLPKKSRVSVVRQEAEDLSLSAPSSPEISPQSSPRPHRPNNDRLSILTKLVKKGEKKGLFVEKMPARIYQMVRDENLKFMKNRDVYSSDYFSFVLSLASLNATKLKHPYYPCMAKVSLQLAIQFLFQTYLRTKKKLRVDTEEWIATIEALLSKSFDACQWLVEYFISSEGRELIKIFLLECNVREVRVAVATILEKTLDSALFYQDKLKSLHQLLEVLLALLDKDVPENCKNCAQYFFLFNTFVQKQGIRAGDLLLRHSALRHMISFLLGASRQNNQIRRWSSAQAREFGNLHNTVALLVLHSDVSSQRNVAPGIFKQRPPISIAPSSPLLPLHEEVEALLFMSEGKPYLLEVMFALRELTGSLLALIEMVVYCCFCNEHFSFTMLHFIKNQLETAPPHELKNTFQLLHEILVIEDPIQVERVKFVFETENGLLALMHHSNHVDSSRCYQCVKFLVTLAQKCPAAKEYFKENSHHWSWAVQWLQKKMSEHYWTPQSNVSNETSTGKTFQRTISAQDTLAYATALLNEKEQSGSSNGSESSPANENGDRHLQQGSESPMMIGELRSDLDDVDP
Chain of USP16 (Q9Y5T5 whole entry, looked up, the tested form may be a part): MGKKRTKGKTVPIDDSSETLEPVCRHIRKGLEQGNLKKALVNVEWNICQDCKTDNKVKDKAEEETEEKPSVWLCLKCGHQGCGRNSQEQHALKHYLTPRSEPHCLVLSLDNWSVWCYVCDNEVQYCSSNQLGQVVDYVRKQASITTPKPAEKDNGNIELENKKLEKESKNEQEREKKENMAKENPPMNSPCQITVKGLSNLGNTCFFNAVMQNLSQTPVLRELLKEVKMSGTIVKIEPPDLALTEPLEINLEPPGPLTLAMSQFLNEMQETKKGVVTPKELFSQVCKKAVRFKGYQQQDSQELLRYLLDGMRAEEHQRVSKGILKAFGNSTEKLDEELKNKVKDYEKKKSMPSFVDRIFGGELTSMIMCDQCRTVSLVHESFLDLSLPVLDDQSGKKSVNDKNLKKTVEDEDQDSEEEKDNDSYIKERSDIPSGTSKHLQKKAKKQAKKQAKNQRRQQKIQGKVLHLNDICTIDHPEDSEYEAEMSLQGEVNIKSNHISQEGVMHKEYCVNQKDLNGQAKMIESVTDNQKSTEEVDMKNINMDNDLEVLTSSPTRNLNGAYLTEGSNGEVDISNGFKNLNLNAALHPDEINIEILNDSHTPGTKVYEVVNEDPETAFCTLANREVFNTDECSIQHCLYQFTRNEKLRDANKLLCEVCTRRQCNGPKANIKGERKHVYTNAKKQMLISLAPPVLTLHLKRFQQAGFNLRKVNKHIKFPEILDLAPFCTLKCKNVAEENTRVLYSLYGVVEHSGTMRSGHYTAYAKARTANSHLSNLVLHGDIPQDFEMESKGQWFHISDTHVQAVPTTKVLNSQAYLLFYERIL

Cc1nc(CC2CCN(C(=O)CCl)CC2)no1
inactive: USP16 0.0849 | USP19 -0.747 | USP24 -0.783 | USP25 -0.763 | USP28 -0.873

From the supplement of paper PMC11732987, “Enantioselective OTUD7B fragment discovery through chemoproteomics screening and high-throughput optimisation” (Communications Chemistry, 2025)
